Pf growth 48h = P. falciparum growth inhibition at 48 hours (one generation); P. falciparum luciferase growth in erythrocytes, 48 h; Potency, µM (series often up to 28.7 µM), for the others: top-dose activity change, negative = inhibition, hits mostly inhibitors; hit rate 5.9% among 310,000; further: potency means the concentration at half of the fitted maximal effect; on the % scale 0 is the no-effect control and ±100 the full control effect
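In quantitative HTS format, infected erythrocytes bearing luciferase-reporter parasites were treated for a single generation at 37 C. Luminescence after adding detection reagent served as the growth measure.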
Shiga toxin inh = Shiga toxin inhibition; Vero cells, Shiga toxin protein synthesis inhibition reporter; inhibition, % at 38.7 µM; hit rate 9.2% among 290,000; AID 2315; in the data active means inhibition mostly above about 28%, no sharp cut-off; inactive means mostly below about 43%; further: 0% is about no effect
Cycloheximide cs = counter-screen for Shiga toxin inhibitors: cycloheximide protein synthesis inhibition; cell reporter, cycloheximide protein synthesis inhibition counterscreen; max response, %; hit rate 12% among 300,000; AID 2314; in the data active means max response mostly above about 13%, no sharp cut-off; inactive means mostly below about 14%; further: read at 38.3 µM for the half of the compounds with a filed dose; 0% is about no effect
Pf growth 96h = P. falciparum growth inhibition at 96 hour, primary screen for plastid delayed-death inhibitors | hit rate 6.9% among 320,000 | Potency, µM (series often up to 28.7 µM), for the others: top-dose activity change, negative = inhibition, usual class: inhibitors | P. falciparum luciferase reporter growth, 96 h; further: potency means the concentration at half of the fitted maximal effect; on the % scale 0 is the no-effect control and ±100 the full control effect
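Infected RBCs, 2% Hct / 0.05% parasitemia final; luciferase-reporter P. falciparum; cpd 96 h, 37 C, 5% CO2; luciferase detection reagent; luminescence.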
NS1 function inh = inhibitors of influenza NS1 protein function; Potency, µM (doses to about 46.1 µM), for the others: top-dose activity, positive = more growth; hit rate 0.4% among 270,000; calls by dose curve; further: potency means the concentration at half of the fitted maximal effect; actives are rising curves; nearly all actives have a fitted effect of over 50% in size
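OD600 was taken as the measure of yeast growth restored by compound in an NS1-expressing S. cerevisiae strain. Cells had been washed out of glucose medium and diluted 1:100 into galactose -URA medium, pH 6.0.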
Sm TGR inh = S. mansoni TGR enzyme inhibition; Q962Y6; AID 485364; hit rate 3% among 360,000; purified TGR, DTNB reduction, TNB absorbance 405 nm; Potency, µM (highest dose often 114 µM), for the others: top-dose activity change, negative = inhibition, hits mostly inhibitors; further: potency means the concentration at half of the fitted maximal effect; on the % scale 0 is the no-effect control and ±100 the full control effect; nearly all actives have a fitted effect of over 60% in size
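First, TGR (20 nM dispensed) and NADPH were mixed with compound. Second, a 15 min room-temperature incubation followed. Third, further NADPH and then DTNB were added to start the reaction. Finally, TNB absorbance was monitored kinetically.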
* marks the source's active call; other numbers are inactive results; ? = inconclusive; nt = no result given; [ ] = remark or other dose. Shown are actives, neighbours in structure and some others; about 21% of the full set was active somewhere. Unless noted, the call rests on the fitted dose curve; in most records, active means well fitted curve in the direction sought with a large enough effect; inconclusive means small, poorly fitted or top-dose-only effect, or another doubt; inactive means no such curve, though single readings can be large; an effect the other way counts as inactive or inconclusive.

SMILES	Pf growth 48h	Shiga toxin inh	Cycloheximide cs	Pf growth 96h	NS1 function inh	Sm TGR inh
[O-]/[N+](=C\c1cccc(Br)c1)c1ccccc1	81.7%	82.2*	43.9*	3.7%	nt	0.8%
CN(C)CCN(C(=O)/C=C/c1cccs1)c1nc2c(F)cc(F)cc2s1	11.7µM*	-7.8	-5.5	?	5.1%	-10.9%
O=C(O)CCn1cc(C=C2C(=O)NC(=S)NC2=O)c(-c2cc3ccccc3oc2=O)n1	20.4%	-13.6	6.9	50.7%	2.4%	10µM*
c1cc(CSSCc2ccncc2)ccn1	nt	nt	nt	nt	-38.2%	nt
O=C(O)CCCNC(=O)/C(=C\C=C\c1ccccc1)NC(=O)c1ccccc1Cl	36.8%	-8.3	-2.5	475.1%	7.7%	39.8µM*
Cc1nc2ccc(NC(=O)N3CCCCC3)cc2s1	31.5%	40.8*	28.1*	nt	-11.4%[9.22 µM]	-9.8%
CN1C(=O)CC(=O)N(C)c2cc(S(=O)(=O)N(C)Cc3ccccc3)ccc21	10.8%	-1.4	-2.2	40.3%	6.3%	-18.7%
Cn1c(=O)n(C)c2cc(N3CCCCC3)c(NC(=O)Nc3ccc(Br)cc3)cc21	nt	nt	nt	nt	nt	-1.1%
Cc1cc(NC(=O)c2ccc(Br)c(S(=O)(=O)N3CCCC3)c2)no1	10.4µM*	6.1	-0.7	nt	5.7%	5.1%
CC(=O)N1CCN(C(=O)CCc2nnc(CCCCc3ccccc3)o2)CC1	-5.2%	-13.7	-3.6	11.7µM*	4.4%	44.7µM*
CC(=O)C1=C(C)N(Cc2ccccc2)C(=O)N[C@H]1c1ccco1	45.6%	2.6	3.7	22.6%	0.7%	17.8µM*
O=C(NCCSCc1ccco1)c1ccc(=O)[nH]c1	-4.4%	-8.0	-3.1	-10.4%	5.5%	35.5µM*
Cc1ccccc1NS(=O)(=O)c1ccc(OCC(=O)NCc2ccccn2)cc1	13.8%	-9.3	-1.9	?	-6.7%	-5.3%
CCOc1ccc(NS(=O)(=O)c2ccc3c(c2)N(C(C)=O)CCS3)cc1	?	-4.1	-0.6	-23.3%	2.5%	-1.6%
CCc1cccc(NC(=O)CSc2nncn3c2cc2sccc23)c1	nt	nt	nt	nt	nt	-4.6%
O=C1C=C(Nc2ccc(Cl)cc2)CC(c2ccccc2)C1 (stereo not drawn)	?	-6.7	-1.9	-3.8%	7.8%	-14.1%
Cc1ccc2[nH]c(=O)c3cc(C(=O)N(CCCOC(C)C)Cc4ccco4)sc3c2c1	nt	-14.0	0.8	5.86µM*	3.3%	-20.6%
Cc1ccc(-n2nc(C)c3c(C)cc(=O)n(CC(=O)NC(C)C)c32)cc1	nt	nt	nt	nt	nt	-0.9%
COc1ccccc1CSc1nc2c(c(=O)n(C)c(=O)n2C)n1C	12.2%	-8.5	-1.3	-14.2%	-2.4%	-3.0%
CCCCCCCNC(=O)C1(CC2CC(c3cccc(Br)c3)=NO2)CCNCC1 (stereo not drawn)	?	32.6*	8.2*	11.7µM*	17.9%	25.1µM*
O=C(Nc1ccc(Br)cc1)C1OCCc2ccccc21 (stereo not drawn)	?	50.5*	17.7*	?	-69.1%	-0.3%
CC(C)N1CCc2c(sc(NC(=O)c3ccc(S(=O)(=O)N4CCOCC4)cc3)c2C(N)=O)C1	?	17.3	0.8	4.15µM*	-40.5%	-10.7%
N#Cc1c(N)n(-c2ccccc2N)c2nc3ccccc3nc12	-13.5%	25.9	9.2	-16.5%	2.7%	44.7µM*
Cc1ccc(O)c(C2=NNC(c3ccc(Cl)cc3)C2)c1 (stereo not drawn)	?	70.2*	59.5*	?	-54.6%	44.7µM*
CCCCc1ccc(NC(=O)CC(C)C)cc1	?	66.2*	29.3*	22.5%	-35.3%	nt
SMILES	Pf growth 48h	Shiga toxin inh	Cycloheximide cs	Pf growth 96h	NS1 function inh	Sm TGR inh
COc1ccc(-c2csc(NC(=O)CC(C)C)n2)cc1	93.3%	83.7*	48.3*	-24.3%	-4.1%	1.2%
C/C(=N\NC(=O)c1ccc(N2CCCC2=O)cc1)c1ccncc1	2.8%	0.7	-3.3	10.9%	12.1%	8.0%
CCOc1ccc(/C=N/NC(=O)Cc2csc(Nc3cccc(C(F)(F)F)c3)n2)c(OCC)c1	56.6%	-14.3	1.8	37.5%	22.0%	12.6%
Cc1ccc(C2NC(=O)NC3=C2CCc2ccccc23)cc1 (stereo not drawn)	117.4%	70.6*	57.2*	3.7%	-8.3%	39.8µM*
CC(=O)N1CCN(Cc2nc3cc(NC(=O)Nc4ccccc4)ccc3n2C)CC1	8.0%	-8.7	-1.5	17.0%	-3.8%	-1.1%
Cn1c(SCc2nc(-c3ccc(Cl)cc3)no2)nnc1-c1cccs1	nt	22.2	10.0	-9.4%	11.6%	1.4%
CCn1c(=N)n(CC(=O)c2ccc(Cl)c(Cl)c2)c2ccccc21	?	74.2*	40.4*	28.6%	3.0%	0.0%
C/C=C/C(=O)OCC(=O)Nc1ccc(SC(F)F)cc1	12.8%	35.6	26.3*	11.6%	nt	-7.9%
Cc1nc(SCc2ccccc2)n[nH]1	42.3%	14.1	13.4*	6.7%	3.3%	10.4%
CC1CCCCC1NCC#CCOc1ccc(Cl)cc1 (stereo not drawn)	-22.6%	2.8	16.0	7.1%	1.1%	-20.7%
COc1ccc(C(=O)OCC(=O)NCCN2C(=O)CSC2=O)cc1	2.5%	-9.2	-1.8	58.0%	nt	-1.0%
Oc1ccc(C(=S)N2CCCCCC2)cc1	17.3%	-3.3	-0.7	?	3.4%	-1.4%
O=C(CCN1C(=O)/C(=C/C=C/c2ccccc2)SC1=S)Nc1nc2ccccc2s1	-10.1%	-7.7	-4.7	-16.6%	1.8%	6.8%
CCOc1ccc(-c2[nH]ncc2Oc2ccccc2OCC)c(O)c1	5.86µM*	-5.2	-0.9	?	-178.7%	-25.3%
Cc1ccc(S(=O)(=O)NC(=O)NCC2CCN(S(=O)(=O)c3ccccc3)CC2)cc1	19.8%	1.1	2.0	41.6%	3.0%	-9.3%
CCOc1ccc(CCNC(=O)c2cn(-c3ccc(OC)cc3)c(=O)c3ccccc23)cc1OCC	nt	nt	nt	nt	nt	-0.3%
CC(C)c1ccc(CCNC(=O)CCNS(=O)(=O)c2ccc(Br)cc2)cc1	-16.2%	nt	nt	?	nt	0.0%
O=C(NCc1ccc2c(c1)OCO2)c1ccc(N2CCCC2=O)cc1	17.9%	-8.7	14.7	nt	-0.3%	1.1%
O=C(COC(=O)/C=C/c1ccco1)NCCc1ccccc1	24.2%	15.0	2.5	30.3%	nt	22.4µM*
Cc1cccc(NC(=O)c2csnn2)n1	5.6%	49.9	3.8	4.2%	nt	8.8%
COc1cccc(NC(=O)[C@H](NC(=O)[C@@H]2Cc3ccccc3CN2)c2ccccc2)c1	?	38.2	30.2*	?	13.6%	-8.6%
O=C(C1CC1)N1CCN(S(=O)(=O)c2ccc3c(c2)OCCO3)CC1	-7.6%	13.6	-2.8	-13.2%	nt	-8.2%
Cc1ccc(NS(=O)(=O)c2cc(NC(=O)c3cc4c(s3)CCCC4)ccc2C)c(C)c1	?	22.3	-1.8	10.4µM*	7.7%	9.1%

From PubChem
